According to PubChem BioAssay (NCI):
Compounds without any hit were thinned out: in the full panel of roughly 83,000, 20% have a hit.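 Each cell line was grown in a 96-well plate and treated with one concentration of compound for 48 hours. Values below 10 were considered active.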 Unmarked numbers belong to inactive results. Active and inactive are the calls of the source.

Columns and labels:
Assay in all cases: NCI-60 one-dose screen, 48 h (100 = growth as untreated, 0 = no growth, -100 = all killed)
Details in all cases: 10 µM unless noted
[1] = tested on: NCI-H23 lung
[2] = tested on: NCI-H226 lung
[3] = tested on: NCI-H322M lung
[4] = tested on: HOP-62 NSCLC
[5] = tested on: NCI-H460 lung
[6] = tested on: HOP-92 NSCLC
[7] = tested on: NCI-H522 lung
[8] = tested on: A549/ATCC NSCLC
[9] = tested on: 786-0 renal
[10] = tested on: COLO 205 colon

For `c1ccc2nc(N3CCOCC3)c(N3CCCCC3)nc2c1`, which growth [1] is on record?
Its growth is 95.6%.

What about the growth [2] of the same compound?
The growth was 95.8%.

What about the growth [3] of the same compound?
Its growth is 95.9%.

And the growth [4]?
The growth was 94.1%.

What about the growth [5] of the same compound?
Its growth is 105%.

What about the growth [6] of the same compound?
Its growth is 84.5%.

What about the growth [7] of the same compound?
The growth was 85.3%.

And the growth [8]?
Its growth is 96.9%.

And the growth [9]?
The growth was 102%.

What about the growth [10] of the same compound?
The growth was 110%.

Which growth [1] does the source give for `COc1cc(/C=C/C(=O)c2ccc(NC(=O)CSc3nnc(-c4cc(OC)c(OC)c(OC)c4)n3-c3ccccc3)cc2)cc(OC)c1OC` here?
The growth was -3.58% (active).

And the growth [2]?
Its growth is -64% (active).

What about the growth [3] of the same compound?
The growth was 64.5%.

What about the growth [4] of the same compound?
Its growth is -9.19% (active).

What about the growth [5] of the same compound?
Its growth is 13%.

And the growth [6]?
The growth was 53.9%.

What about the growth [7] of the same compound?
Its growth is -4.14% (active).

What about the growth [8] of the same compound?
The growth was 20.2%.

What about the growth [9] of the same compound?
The growth was -52% (active).

What about the growth [10] of the same compound?
The growth was 10.2%.

For `CCCn1c2cc(OCc3cn(-c4ccc(Br)cc4)nn3)ccc2c2ccnc(C)c21`, which growth [1] is on record?
Its growth is 81.7%.

And the growth [2]?
The growth was 25.6%.

What about the growth [3] of the same compound?
Its growth is 71.5%.

What about the growth [4] of the same compound?
Its growth is 63.9%.

And the growth [5]?
Its growth is 36.2%.

And the growth [6]?
Its growth is 60%.

What about the growth [7] of the same compound?
The growth was 76.1%.

And the growth [8]?
Its growth is 53.7%.

And the growth [9]?
Its growth is 36.7%.

And the growth [10]?
Its growth is 42%.

With `COc1cc(-c2nn(-c3ccc(Br)cc3)cc2CO)ccc1O` as the compound, how does the growth [1] read?
The growth was 95.2%.

And the growth [2]?
The growth was 105%.

What about the growth [3] of the same compound?
The growth was 93.8%.

What about the growth [4] of the same compound?
The growth was 95.4%.

And the growth [5]?
The growth was 101%.

What about the growth [6] of the same compound?
Its growth is 90.8%.

What about the growth [7] of the same compound?
Its growth is 72.1%.

And the growth [8]?
The growth was 78.1%.

And the growth [9]?
The growth was 95.6%.

What about the growth [10] of the same compound?
The growth was 119%.

For `CC1CCCN(CCCCCOc2ccc3oc4ccccc4c(=O)c3c2)C1` (stereo not given), which growth [1] is on record?
Its growth is 75%.

And the growth [2]?
The growth was 104%.

What about the growth [3] of the same compound?
The growth was 76.9%.

And the growth [4]?
Its growth is 91.3%.

And the growth [5]?
Its growth is 75.5%.

And the growth [6]?
Its growth is 90.2%.

And the growth [7]?
Its growth is 67.4%.

And the growth [8]?
Its growth is 68.7%.

And the growth [9]?
The growth was 69.8%.

And the growth [10]?
The growth was 36.1%.

For `O=C(CCc1nnco1)c1nc2ccc([N+](=O)[O-])cc2[nH]1`, which growth [1] is on record?
The growth was 86.3%.

What about the growth [2] of the same compound?
Its growth is 99.4%.

And the growth [3]?
The growth was 99.1%.

And the growth [4]?
Its growth is 113%.

What about the growth [5] of the same compound?
Its growth is 108%.

And the growth [6]?
Its growth is 119%.

What about the growth [7] of the same compound?
Its growth is 101%.

What about the growth [8] of the same compound?
The growth was 100%.

What about the growth [9] of the same compound?
The growth was 111%.

What about the growth [10] of the same compound?
Its growth is 121%.

What does the source list for `NC(=O)c1ccc(C2C3=C(CCCC3=O)OC3=C2C(=O)c2ccccc2C3=O)cc1` (stereo not given)?
growth [1]: -34.7% (active); growth [2]: 113%; growth [3]: 104%; growth [4]: 23.6%; growth [5]: 7.97% (active); growth [6]: 71.2%; growth [7]: -26.5% (active); growth [8]: 26.7%; growth [9]: 94.8%; growth [10]: -1.47% (active)

`COc1cc(/C=C/C(=O)c2cccs2)ccc1OCc1ccc(Cl)nc1` was tested. Which growth [1] did it give?
The growth was 77.5%.

What about the growth [2] of the same compound?
The growth was 86.8%.

What about the growth [3] of the same compound?
Its growth is 85.9%.

And the growth [4]?
Its growth is 102%.

What about the growth [5] of the same compound?
The growth was 83.6%.

And the growth [6]?
Its growth is 85.2%.

And the growth [7]?
Its growth is 86.1%.

And the growth [8]?
The growth was 99%.

And the growth [9]?
The growth was 75.3%.

What about the growth [10] of the same compound?
Its growth is 98.1%.

`CCOC(=O)c1c(C)nc2c(c1N)/C(=C/c1ccccn1)C(=O)N2Cc1ccccc1` was tested. Which growth [1] did it give?
The growth was 23.6%.

And the growth [2]?
Its growth is 44.4%.

And the growth [3]?
Its growth is 62.7%.

What about the growth [4] of the same compound?
Its growth is -8.66% (active).

And the growth [5]?
Its growth is 4.8% (active).

And the growth [6]?
Its growth is 30.5%.

What about the growth [7] of the same compound?
The growth was 0.177% (active).

What about the growth [8] of the same compound?
The growth was 44.6%.

And the growth [9]?
Its growth is -64.8% (active).

And the growth [10]?
The growth was -42.7% (active).

How did the growth [1] turn out when `O=C(O)C(C(=O)O)c1cccc2ccccc12` was run?
Its growth is 99.9%.

What about the growth [2] of the same compound?
The growth was 102%.

And the growth [3]?
The growth was 101%.

And the growth [4]?
The growth was 92.7%.

And the growth [5]?
Its growth is 104%.

And the growth [6]?
The growth was 94.5%.

And the growth [7]?
The growth was 88.9%.

What about the growth [8] of the same compound?
Its growth is 94.4%.

What about the growth [9] of the same compound?
Its growth is 95.4%.

What about the growth [10] of the same compound?
The growth was 110%.

`O=C(Nc1nccs1)c1noc2ccccc12` was tested. Which growth [1] did it give?
Its growth is 91.9%.

And the growth [2]?
Its growth is 92.7%.

And the growth [3]?
Its growth is 92%.

And the growth [4]?
The growth was 86.8%.

And the growth [5]?
The growth was 96.6%.

What about the growth [6] of the same compound?
Its growth is 76.2%.

And the growth [7]?
Its growth is 86.6%.

And the growth [8]?
Its growth is 95.7%.

What about the growth [9] of the same compound?
The growth was 95.7%.

What about the growth [10] of the same compound?
The growth was 104%.

Which growth [1] does the source give for `Cc1c(Cl)cccc1NC(=O)c1sc2nc3c(cc2c1N)COCC3` here?
The growth was 36.4%.

And the growth [2]?
Its growth is 76.1%.

What about the growth [3] of the same compound?
Its growth is 60.6%.

What about the growth [4] of the same compound?
Its growth is 24.5%.

And the growth [5]?
Its growth is 15.6%.

And the growth [6]?
The growth was 36.3%.

What about the growth [7] of the same compound?
Its growth is 17.3%.

And the growth [8]?
Its growth is 45.9%.

And the growth [9]?
The growth was 25.9%.

What about the growth [10] of the same compound?
The growth was 24.1%.

`CCCn1cc(/C=N\N=C2\C(=O)Nc3ccc(C)cc32)c2ccccc21` was tested. Which growth [1] did it give?
The growth was 48%.

And the growth [2]?
The growth was 92%.

What about the growth [3] of the same compound?
The growth was 47.8%.

And the growth [4]?
Its growth is 75.3%.

What about the growth [5] of the same compound?
Its growth is 32.1%.

And the growth [6]?
Its growth is 37.4%.

What about the growth [7] of the same compound?
The growth was 13.8%.

And the growth [8]?
Its growth is 63.9%.

And the growth [9]?
Its growth is 64.5%.

What about the growth [10] of the same compound?
The growth was -16.2% (active).
